Shown are actives, neighbours in structure and some others; about 8.9% of the full set was active somewhere.
KB-3-1 cytotox – qHTS assay for MDR1-selective chemotherapeutics: Primary screen using the parental adenocarcinoma cell KB-3-1; KB-3-1 viability, CellTiter-Glo ATP luminescence, 72 h; Potency, µM (doses to about 46.1 µM), usual class: cytotoxic; 400,000 compounds, 1.4% hits; also: potency is read from the fitted curve at half-maximal effect; % is scaled to controls: 0 for no effect and ±100 for the full control effect; nearly all actives have a fitted effect of over 60% in size
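KB-3-1 cells, DMEM (no phenol red) + 10% FBS; compound by pin transfer, 72 h, 37 °C. Readout: CellTiter-Glo luminescence after 10 min. Data normalized, curve-fitted.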
SW480 rereplic – A quantitative high throughput screen for small molecules that induce DNA re-replication in SW480 colon adenocarcinoma cells; 340,000 compounds, 1.8% hits; Potency, µM (series often up to 46.1 µM), inactives show top-dose re-replication activation, usual class: activators; SW480 DNA re-replication, Hoechst DNA content imaging, 48 h; also: potency is read from the fitted curve at half-maximal effect; % of control where 0% means no effect; nearly all actives have a fitted effect of over 55% in size
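DNA re-replication was detected as more nuclei of elevated Hoechst intensity after 48 hr exposure to compound (23 nL pinned per well of 250 cells).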
D3 antag – qHTS of D3 Dopamine Receptor Antagonist: qHTS; D(3) dopamine receptor (Homo sapiens), P35462; D3R cells, DiscoveRx beta-arrestin luminescence, antagonist mode; stronger effect = lower value; max response, negative = inhibition, %; 360,000 compounds, 2.5% hits; AID 652054, 2013; in the data active = max response below about -50%; inconclusive = no clear call, values can overlap the other calls; also: % is scaled to controls: 0 for no effect and ±100 for the full control effect
Target sequence (P35462 whole entry, looked up): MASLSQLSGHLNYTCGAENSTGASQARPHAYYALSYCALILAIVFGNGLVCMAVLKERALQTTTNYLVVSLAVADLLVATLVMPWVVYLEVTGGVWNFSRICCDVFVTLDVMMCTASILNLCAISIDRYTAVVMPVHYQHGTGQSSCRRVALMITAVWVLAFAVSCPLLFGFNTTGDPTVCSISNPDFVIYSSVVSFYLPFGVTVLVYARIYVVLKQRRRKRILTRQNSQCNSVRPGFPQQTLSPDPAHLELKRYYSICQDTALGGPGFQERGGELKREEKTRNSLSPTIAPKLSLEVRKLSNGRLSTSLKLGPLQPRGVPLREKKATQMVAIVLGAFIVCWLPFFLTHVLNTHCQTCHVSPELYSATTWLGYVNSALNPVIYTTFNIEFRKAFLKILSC
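Cells expressing the human receptor were seeded at 1500 cells/well, incubated overnight at 37 degrees C in 5% CO2, then exposed to library compounds with dopamine controls for 90 minutes at 37 degrees C before luminescent detection.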
MCF10A rereplic – A quantitative high throughput screen for small molecules that induce DNA re-replication in MCF 10a normal breast cells; MCF 10A DNA re-replication, Hoechst nuclear intensity, 48 h; Potency, µM (doses to about 46.1 µM), for inactives: at the top dose activity, positive = re-replication, hits mostly activators; 350,000 compounds, 2.9% hits; AID 624296, 2012; also: potency is read from the fitted curve at half-maximal effect; % of control where 0% means no effect; nearly all actives have a fitted effect of over 50% in size
KB-V1 MDR tox – qHTS assay for MDR1-selective chemotherapeutics: Primary screen using the drug-selected MDR subline cells KB-V1. KB-V1 MDR cells viability, CellTiter-Glo, 72 h. Potency, µM (doses to about 46.1 µM), most hits filed as cytotoxic. 400,000 compounds, 3.4% hits; also: potency is read from the fitted curve at half-maximal effect; % is scaled to controls: 0 for no effect and ±100 for the full control effect; nearly all actives have a fitted effect of over 60% in size
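KB-V1 MDR subline cells in DMEM (phenol-red free, 10% FBS) exposed to compounds in qHTS concentration series for 72 h at 37 degrees C. Viability read by CellTiter-Glo luminescence; concentration-effect curves fitted after normalization and correction.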
D3 ag – qHTS of D3 Dopamine Receptor Agonist: qHTS; max activation, %; 410,000 compounds, 0.58% hits; D3R DiscoveRx beta-arrestin cells, luminescence, 90 min; AID 652048, 2013; in the data active = max activation above about 30%; also: 0% is about no effect
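Agonist-mode cell screen: cells plated at 1500/well and incubated overnight at 37 °C, then exposed to library compounds for 90 min at 37 °C. Detection reagent was added for 30–60 min at room temperature, and luminescence was read.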
The depositor's hits bear a star; i = inactive; ? = inconclusive; nt = no result given; [ ] = remark or other dose. Unless noted, calls follow the shape of the dose curve; as a rule, active = well fitted curve in the direction sought with a large enough effect; inconclusive = small, poorly fitted or top-dose-only effect, or another doubt; inactive = no such curve, though single readings can be large; an effect the other way counts as inactive or inconclusive.

SMILES | KB-3-1 cytotox | SW480 rereplic | D3 antag | MCF10A rereplic | KB-V1 MDR tox | D3 ag
Cc1ccc(Cl)cc1NC(=O)CSc1nc2ccccc2c2nc(-c3ccccc3)nn12 | i | nt | nt | nt | i | 2.3
CC12CCC(=O)N1C(C(=O)Nc1nccs1)CS2 (centres undefined) | i | -299.4% | 8.3 | -37.3% | i | 78.9*
Cc1ccc(Cc2cnc(NC(=O)c3ccc4c(c3)CC(c3ccccc3)OC4=O)s2)cc1 (centres undefined) | i | nt | nt | nt | i | 3.1
COc1ccc(Cc2nnc(N/N=C/c3ccc(Br)cc3)[nH]c2=O)cc1OC | i | 0.5% | -0.1 | 0.7% | i | 0.2
CC(=O)NC1CC2CCCC(C1)N2Cc1ccc(C)cc1 (centres undefined) | i | -6.1% | -113.1* | 4.2% | i | -7.2
COc1ccc(N2CCN(CC(O)COc3c(OC)cccc3OC)CC2)cc1 (centres undefined) | i | -3.7% | -27.7 | -4.6% | i | -3.8
Cc1ccc(C(=O)NC(=S)Nc2cccc(NC(=O)c3ccccc3)c2)cc1[N+](=O)[O-] | i | -27.0% | -67.5* | 4.7% | i | -8.2
CCCCN(C)CCNC(=O)C1CCCN(S(=O)(=O)c2ccc3c(c2)oc(=O)n3C)C1 (centres undefined) | i | nt | nt | nt | i | -18.9
COC(=O)CC1c2cc(OC)c(OC)cc2CCN1C(=O)Nc1ccc(C)cc1Cl (centres undefined) | nt | nt | nt | nt | nt | -20.8
CC(OC(=O)c1ccccc1NCCO)C(=O)NC1CCCCC1C (centres undefined) | i | 3.5% | 0.0 | 5.7% | 9.2µM* | 3.8
CCn1nc(NC(=O)c2ccccn2)c2cc3cccc(C)c3nc21 | i | ? | 13.3 | 11.6µM* | i | 9.0
COCCNc1oc(/C=C/c2cccc(OC)c2)nc1S(=O)(=O)c1ccccc1 | i | nt | -8.9 | nt | i | -1.3
COc1cccc(CNC(=O)COC(=O)c2c(NC(C)=O)sc(C)c2C)c1 | i | 16.4µM* | 0.0 | 1.9% | ? | -6.1
CCCc1nc2ccccc2c(=O)n1NC(=O)c1c(O)c2cccc3c2n(c1=O)CCC3 | ? | 2.8% | 7.5 | 2.5% | ? | 10.2
CN1c2ccccc2N(C)C1c1ccc2c(c1)OCO2 | 5.8µM* | 1.0% | -16.2 | 0.4% | i | 5.6
CCCc1c(C(=O)Nc2ccc(F)cc2F)cnn1-c1ccccc1 | i | -2.3% | 10.3 | 2.2% | ? | 4.0
Cc1ccc(S(=O)(=O)NCCC(=O)Nc2ccc(Cl)c(Cl)c2)cc1 | ? | -2.8% | 4.2 | ? | 14.6µM* | 0.6
O=C1CCCC2=C1C(c1cccs1)n1nc(SCc3ccccc3F)nc1N2 (centres undefined) | i | ? | 15.9 | ? | ? | 2.8
CCN(CC)CCNC(=O)c1ccc(NC(=O)c2ccc3c(c2)CCC3)cc1 | i | 18.4µM* | -16.9 | 15.3% | i | -12.7
Cc1ccc(C(=O)NNC(=O)c2cccc(Br)c2)cc1 | i | 8.7%[1.84 µM] | 0.0 | -31.7% | i | -9.3
O=C(Nc1ccccc1O)c1c(O)c2c([nH]c1=O)CCCC2 | i | 16.4µM* | -23.1 | 20.6µM* | i | -5.9
O=C(NCCc1ccccc1)C1COc2ccccc2O1 (centres undefined) | i | 2.7% | -3.0 | 0.1% | i | -5.6
Cc1cccnc1Nc1nc(-c2ccccn2)cs1 | 1.46µM* | ? | -86.4* | 9.2µM* | 4.11µM* | -38.6
O=C(CN1CCN(c2cccc(C(F)(F)F)c2)CC1)N(C1CC1)C1CCS(=O)(=O)C1 (centres undefined) | i | 28.3% | 7.2 | -1.4% | i | -14.1
